Inconclusive results are not listed. Where a call stands in place of a potency, no number is given. A number with no mark means an inactive call. Activity calls are given as the source filed them. Calls come from the whole dose curve; as a rule, active = well fitted curve in the direction sought with a large enough effect in the repeat runs; inconclusive = weak or mixed curves; inactive = no such curve, though single readings can be large; an effect the other way counts as inactive or inconclusive.
Experiments:
[1] = qHTS assay to identify small molecule agonists of the RXR signaling pathway - cell viability counter screen (AID 1159529);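 note: HEK 293T cells carrying an RXR-alpha UAS beta-lactamase reporter; series mostly up to about 77 µM; nearly all actives have a fitted effect of over 50% in size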
How it was run: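 In this parallel viability measure, GeneBLAzer RXR-alpha HEK 293T cells (2% charcoal-stripped FBS) were given a 5 hr preincubation, treated with compounds 16 hr at 37 C, and read by CellTiter-Glo luminescence.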

[2] = qHTS assay to identify small molecule antagonists of the retinoic acid receptor (RAR) signaling pathway (AID 1159552; note: nearly all actives have a fitted effect of over 50% in size)
How it was run: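 C3RL4 RARE-luc cells, overnight plating; retinol 1 uM final added right after compound; 6 hr 37 C; luciferase read at 30 min RT.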

[3] = qHTS assay to identify small molecule agonists of the retinoic acid receptor (RAR) signaling pathway (AID 1159553)
How it was run: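 Activation of retinol signaling was monitored via a RARE luciferase reporter in C3RL4 cells. After 6 hr compound treatment at 37 C, detection reagent was added for 30 min at room temperature before luminescence reading.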

[4] = qHTS assay to identify small molecule antagonists of the estrogen related receptor (ERR) signaling pathway from Tox21 library - cell viability counter screen (AID 1224834); note: nearly all actives have a fitted effect of over 30% in size
How it was run: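 CellTiter-Fluor fluorescence measured; ERR cells; 17.5 h compound incubation at 37 C; 30 min reagent step.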

[5] = qHTS assay to identify small molecule agonists of the constitutive androstane receptor (CAR) signaling pathway - cell viability counter screen (AID 1224836); note: series mostly up to about 92 µM; nearly all actives have a fitted effect of over 45% in size
How it was run: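 Using CellTiter-Fluor, viability of HepG2 cells harbouring hCAR and CYP2B6-2.2kb was measured following 23 h incubation with a 15-concentration compound series plus PK11195 (0.75 uM final).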

[6] = qHTS assay to identify small molecule antagonists of the constitutive androstane receptor (CAR) signaling pathway - cell viability counter screen (AID 1224837); note: series mostly up to about 92 µM; nearly all actives have a fitted effect of over 45% in size
How it was run: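 Using CellTiter-Fluor, viability is scored in HepG2 cells stably carrying hCAR and a 2.2kb CYP2B6 reporter after 23 hr compound exposure across 15 concentrations, with CITCO present at 50 nM.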

[7] = target: Nuclear receptor subfamily 1 group I member 3 (Homo sapiens) (UniProt Q14994); test: qHTS assay to identify small molecule antagonists of the constitutive androstane receptor (CAR) signaling pathway (AID 1224838);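 note: HepG2 cells stably expressing hCAR with CYP2B6 luciferase reporter stimulated by CITCO; nearly all actives have a fitted effect of over 40% in size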
How it was run: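 Reporter luminescence was quantified after 24 h exposure of hCAR/CYP2B6-2.2kb double-stable HepG2 cells to compounds at 15 concentrations in the presence of 50 nM CITCO final.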

[8] = target: Nuclear receptor subfamily 1 group I member 3 (Homo sapiens) (UniProt Q14994); test: qHTS assay to identify small molecule agonists of the constitutive androstane receptor (CAR) signaling pathway (AID 1224839);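 note: HepG2 cells stably carrying human CAR and a CYP2B6 luciferase reporter; series mostly up to about 92 µM; nearly all actives have a fitted effect of over 15% in size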
How it was run: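 Double-stable HepG2 cells (hCAR, CYP2B6-2.2kb) seeded 4 h before compound addition. Exposure 24 h with 0.75 uM PK11195 final. Luciferase detected by ONE-Glo.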

[9] = target: Luciferin 4-monooxygenase (Photinus pyralis) (UniProt P08659); test: qHTS assay to identify small molecule inhibitors of firefly luciferase (AID 1224835); note: nearly all actives have a fitted effect of over 25% in size; note: potency is the fitted concentration of half-maximal effect; for activity change, negative = inhibition: series mostly up to about 120 µM
How it was run: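 Inhibition of purified Photinus luciferase is measured by luminescence. Substrate levels (D-luciferin, ATP) sit at their KM values. Each compound is tested in a concentration series.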

[10] = qHTS assay to identify small molecule antagonists of the retinoid acid receptor (RAR) signaling pathway - cell viability counter screen (AID 1159551); note: nearly all actives have a fitted effect of over 35% in size
How it was run: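 Seed C3RL4 cells; next day add compound, then retinol to 1 uM final; incubate 6 h at 37 C; add CellTiter-Glo; read luminescence after 30 min at RT.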

Sequence of Luciferin 4-monooxygenase (Photinus pyralis) (P08659 whole entry, looked up): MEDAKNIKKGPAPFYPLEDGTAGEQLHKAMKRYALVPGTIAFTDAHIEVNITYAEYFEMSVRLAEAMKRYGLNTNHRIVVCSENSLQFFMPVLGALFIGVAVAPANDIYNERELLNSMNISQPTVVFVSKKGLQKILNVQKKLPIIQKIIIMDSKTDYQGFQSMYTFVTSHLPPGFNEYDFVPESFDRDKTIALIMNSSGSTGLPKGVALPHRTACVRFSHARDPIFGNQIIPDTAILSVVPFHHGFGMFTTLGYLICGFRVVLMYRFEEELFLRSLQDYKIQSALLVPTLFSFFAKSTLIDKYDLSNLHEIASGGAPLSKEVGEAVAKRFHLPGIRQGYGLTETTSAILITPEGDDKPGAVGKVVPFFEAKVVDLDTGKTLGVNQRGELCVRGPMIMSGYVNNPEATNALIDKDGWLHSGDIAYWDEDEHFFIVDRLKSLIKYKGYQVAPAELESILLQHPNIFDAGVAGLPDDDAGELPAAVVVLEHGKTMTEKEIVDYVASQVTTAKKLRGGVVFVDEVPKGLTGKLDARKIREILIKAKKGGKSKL
Sequence of Nuclear receptor subfamily 1 group I member 3 (Homo sapiens) (Q14994 whole entry, looked up): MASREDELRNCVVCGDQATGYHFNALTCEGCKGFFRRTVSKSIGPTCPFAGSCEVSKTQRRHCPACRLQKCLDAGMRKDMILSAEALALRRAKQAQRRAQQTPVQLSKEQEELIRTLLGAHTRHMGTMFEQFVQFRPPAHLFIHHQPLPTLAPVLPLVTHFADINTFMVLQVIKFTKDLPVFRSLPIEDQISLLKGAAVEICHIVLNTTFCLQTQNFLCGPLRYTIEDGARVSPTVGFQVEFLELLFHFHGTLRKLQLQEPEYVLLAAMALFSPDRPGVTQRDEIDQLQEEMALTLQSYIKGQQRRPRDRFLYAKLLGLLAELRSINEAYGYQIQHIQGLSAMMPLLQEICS

OCC1(CO)COCOC1
outcome [1]: inactive
outcome [2]: inactive
Potency [3]: inactive
outcome [4]: inactive
outcome [5]: inactive
outcome [6]: inactive
Potency [7]: inactive
Potency [8]: inactive

CC(C)CCOC(=O)c1ccccc1
outcome [1]: inactive
outcome [2]: inactive
Potency [3]: inactive
outcome [4]: inactive
Potency [9]: 71 µM (active)
outcome [5]: inactive
outcome [6]: inactive
Potency [7]: inactive
Potency [8]: inactive

CCC(C)C(=O)OCCc1ccccc1 (centres undefined)
outcome [1]: inactive
outcome [2]: inactive
Potency [3]: inactive
outcome [4]: inactive
Potency [9]: 50.2 µM (active)
outcome [5]: inactive
outcome [6]: inactive
Potency [7]: inactive
Potency [8]: inactive

CC(C)[C@H]1CC[C@H](C)C[C@@H]1O
outcome [1]: inactive
outcome [2]: inactive
Potency [3]: inactive
outcome [4]: inactive
Potency [9]: inactive
outcome [5]: inactive
outcome [6]: inactive
Potency [7]: inactive
Potency [8]: inactive

CC1(C)Cc2cccc(N)c2O1
outcome [1]: inactive
Potency [3]: inactive
outcome [4]: inactive
Potency [9]: inactive
outcome [5]: inactive
outcome [6]: inactive
Potency [7]: inactive

c1ccc2c(CC3=NCCN3)cccc2c1
outcome [1]: inactive
outcome [2]: inactive
Potency [3]: inactive
outcome [4]: inactive
Potency [9]: inactive
outcome [5]: inactive
outcome [6]: inactive
Potency [7]: inactive
Potency [8]: inactive

Cc1ncc([N+](=O)[O-])n1CC(C)O (centres undefined)
outcome [1]: inactive
outcome [2]: inactive
Potency [3]: inactive
outcome [4]: inactive
outcome [5]: inactive
outcome [6]: inactive
Potency [7]: inactive
Potency [8]: inactive

C[C@@H](O)C(=O)O
outcome [1]: inactive
outcome [2]: inactive
Potency [3]: inactive
outcome [4]: inactive
outcome [5]: inactive
outcome [6]: inactive
Potency [7]: inactive
Potency [8]: inactive

CCCCCCCCCCCCCCC(=O)NC(CO)CCCCCCCCCCCCCC (centres undefined)
outcome [1]: inactive
outcome [2]: inactive
Potency [3]: inactive
outcome [4]: inactive
Potency [9]: inactive
outcome [5]: inactive
outcome [6]: inactive
Potency [7]: inactive

O=[N+]([O-])c1c(Cl)cc(Cl)cc1Cl
outcome [1]: inactive
outcome [2]: inactive
Potency [3]: inactive
outcome [4]: inactive
Potency [9]: inactive
outcome [5]: inactive
outcome [6]: inactive
Potency [7]: inactive

OC[C@@H](O)C(O)[C@@H](O)CO (some centres undefined)
outcome [1]: inactive
outcome [2]: inactive
Potency [3]: inactive
outcome [4]: inactive
outcome [5]: inactive
outcome [6]: inactive
Potency [7]: inactive
Potency [8]: inactive

CCC(=O)c1c(O)cc(O)cc1O
outcome [1]: inactive
outcome [2]: inactive
Potency [3]: inactive
outcome [4]: inactive
outcome [5]: inactive
outcome [6]: inactive
Potency [7]: inactive
Potency [8]: inactive

Cc1c(C(=O)c2c[nH]n(C)c2=O)ccc(S(C)(=O)=O)c1C1=NOCC1
outcome [1]: inactive
outcome [2]: inactive
Potency [3]: inactive
outcome [4]: inactive
Potency [9]: inactive
outcome [5]: inactive
outcome [6]: inactive
Potency [7]: inactive
Potency [8]: inactive

CCC(C)C(C)=O (centres undefined)
outcome [1]: inactive
outcome [2]: inactive
Potency [3]: inactive
outcome [4]: inactive
Potency [9]: inactive
outcome [5]: inactive
outcome [6]: inactive
Potency [7]: inactive

C/C(CC(C)C)=N\O
outcome [1]: inactive
outcome [2]: inactive
Potency [3]: inactive
outcome [4]: inactive
outcome [5]: inactive
outcome [6]: inactive
Potency [7]: inactive
Potency [8]: inactive

CO[Si](CCCn1c(=O)n(CCC[Si](OC)(OC)OC)c(=O)n(CCC[Si](OC)(OC)OC)c1=O)(OC)OC
outcome [10]: inactive
outcome [2]: inactive
Potency [3]: inactive
outcome [4]: inactive
Potency [9]: inactive
outcome [5]: inactive
outcome [6]: inactive
Potency [7]: inactive

Cc1c(Cl)cccc1Cl
outcome [10]: inactive
outcome [2]: inactive
Potency [3]: inactive
outcome [4]: inactive
Potency [9]: inactive
outcome [5]: inactive
outcome [6]: inactive
Potency [7]: inactive
Potency [8]: inactive

COP(=O)(O)OP(=O)(O)OC
outcome [10]: inactive
outcome [2]: inactive
Potency [3]: inactive
outcome [4]: inactive
Potency [9]: inactive
outcome [5]: inactive
outcome [6]: inactive
Potency [7]: inactive
Potency [8]: inactive

O=C(Cn1ccnc1[N+](=O)[O-])NCc1ccccc1
outcome [10]: inactive
Potency [3]: inactive
outcome [4]: inactive
outcome [5]: inactive
outcome [6]: inactive
Potency [7]: inactive

C=CC/C=C/C
outcome [10]: inactive
outcome [2]: inactive
Potency [3]: inactive
outcome [4]: inactive
outcome [5]: inactive
outcome [6]: inactive

CCO
outcome [10]: inactive
Potency [3]: inactive
outcome [4]: inactive
Potency [9]: inactive
outcome [5]: inactive
outcome [6]: inactive
Potency [7]: inactive
Potency [8]: inactive

CCOc1ccccc1OCC1CNCCO1 (centres undefined)
outcome [10]: inactive
outcome [2]: inactive
Potency [3]: inactive
outcome [4]: inactive
Potency [9]: inactive
outcome [5]: inactive
outcome [6]: inactive
Potency [7]: inactive
Potency [8]: inactive

N[C@@H](Cc1ccc(O)cc1)C(=O)O
activity change, negative = cytotoxicity [10]: -0.852% [at 8.39 µM]
activity, negative = inhibition [2]: 7.5% [at 8.39 µM]
activation [3]: 0.0879% [at 8.36 µM]
viability change, negative = cytotoxic [4]: 1.55% [at 8.39 µM]
activity change, negative = inhibition [9]: 1.38% [at 10.5 µM]
viability change, negative = cytotoxic [5]: -0.95% [at 8.39 µM]
activity change, negative = cytotoxicity [6]: 8.2% [at 8.39 µM]
activity, negative = inhibition [7]: -4.54% [at 8.39 µM]
activation [8]: -2.78% [at 8.39 µM]

CCCCOCC(C)O (centres undefined)
outcome [10]: inactive
outcome [2]: inactive
Potency [3]: inactive
outcome [4]: inactive
Potency [9]: inactive
outcome [5]: inactive
outcome [6]: inactive
Potency [7]: inactive
Potency [8]: inactive

CCCCCc1cccc(=O)o1
outcome [2]: inactive
Potency [3]: inactive
outcome [4]: inactive
Potency [9]: inactive
outcome [5]: inactive
outcome [6]: inactive
Potency [7]: inactive
Potency [8]: inactive

CC(=O)CCC1=C(C)CCCC1(C)C
outcome [10]: inactive
outcome [2]: inactive
Potency [3]: inactive
outcome [4]: inactive
Potency [9]: inactive
outcome [5]: inactive
outcome [6]: inactive
Potency [7]: inactive
Potency [8]: inactive

From PubChem BioAssay (Tox21)
